# From the supplement of paper PMC8773631
# Counter-ions that a name gives are not always drawn. ± gives the uncertainty stated by the source.
# System: NCC-MFS5-C1
# Experiment: cell viability relative to DMSO control; higher = less growth inhibition
# Conditions: 10 µM; treatment time: 3 days
# Experimental: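 NCC-MFS5-C1 myxofibrosarcoma cells (1x10^4 per well, 384-well) were treated on day 2 with 10 µM of each drug. On day 5, viability was read by CCK-8 absorbance at 450 nm and normalised to the DMSO control (%), n = 2.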
row,SMILES,cell viability
1,Nc1ncn([C@@H]2O[C@H](CO)[C@@H](O)[C@H]2O)c(=O)n1 [Azacitidine],104 ± 13%
2,O=NN(CCCl)C(=O)NC1CCCCC1 [Lomustine],84.1 ± 18%
3,Cc1ccc(C(=O)Nc2ccc(CN3CCN(C)CC3)c(C(F)(F)F)c2)cc1C#Cc1cnc2cccnn12,-2.74 ± 0.27%
4,Nc1nc(Cl)nc2c1ncn2[C@@H]1O[C@H](CO)[C@@H](O)[C@@H]1F [Clofarabine],98.8 ± 21%
5,Nc1cccc2c1CN(C1CCC(=O)NC1=O)C2=O (stereo not given) [Lenalidomide],105 ± 4.7%
6,CS(=O)(=O)c1ccc(C(=O)Nc2ccc(Cl)c(-c3ccccn3)c2)c(Cl)c1 [Vismodegib (GDC-0449)],70.2 ± 7.4%
7,COc1cc2c(Oc3ccc4[nH]c(C)cc4c3F)ncnc2cc1OCCCN1CCCC1 [Cediranib (AZD2171)],-0.717 ± 0.35%
8,Nc1ccn([C@@H]2O[C@H](CO)[C@@H](O)[C@@H]2O)c(=O)n1 [Cytosine β-D-arabinofuranoside hydrochloride],118 ± 20%
9,COC(=O)N[C@H](C(=O)N[C@@H](Cc1ccccc1)[C@@H](O)CN(Cc1ccc(-c2ccccn2)cc1)NC(=O)[C@@H](NC(=O)OC)C(C)(C)C)C(C)(C)C [Atazanavir Sulfate],67.8 ± 13%
10,O=C1CCC(N2C(=O)c3ccccc3C2=O)C(=O)N1 (stereo not given) [Thalidomide],84.4 ± 8.3%
11,Clc1ccc(Nc2nnc(Cc3ccncc3)c3ccccc23)cc1 [Vatalanib (PTK787) 2HCl],59.1 ± 0.89%
12,"O=c1[nH]cc(F)c(=O)[nH]1 [Fluorouracil (5-Fluoracil, 5-FU)]",78.9 ± 19%
13,CC(C)c1nc(CN(C)C(=O)N[C@@H](CCN2CCOCC2)C(=O)N[C@H](CC[C@H](Cc2ccccc2)NC(=O)OCc2cncs2)Cc2ccccc2)cs1 [Cobicistat (GS-9350)],61.5 ± 0.43%
14,CC(C)(C)c1cc(NC(=O)Nc2ccc(-c3cn4c(n3)sc3cc(OCCN5CCOCC5)ccc34)cc2)no1 [Quizartinib (AC220)],57.8 ± 2.7%
15,CN(C)C/C=C/C(=O)Nc1cc2c(Nc3ccc(F)c(Cl)c3)ncnc2cc1O[C@H]1CCOC1 [Afatinib (BIBW2992) Dimaleate],15 ± 7%
16,Cc1nc(NC(=O)N2CCC[C@H]2C(N)=O)sc1-c1ccnc(C(C)(C)C(F)(F)F)c1 [Alpelisib],92.6 ± 1%
17,FC(F)(F)c1ccc(CNc2ccc(Cc3c[nH]c4ncc(Cl)cc34)cn2)cn1 [Pexidartinib (PLX3397)],72.5 ± 5.8%
18,CC(=O)O[C@@]12CO[C@@H]1C[C@H](O)[C@@]1(C)C(=O)[C@H](O)C3=C(C)[C@@H](OC(=O)[C@H](O)[C@@H](NC(=O)OC(C)(C)C)c4ccccc4)C[C@@](O)([C@@H](OC(=O)c4ccccc4)[C@H]21)C3(C)C [Docetaxel],67 ± 2.2%
19,C#CCC(Cc1cnc2nc(N)nc(N)c2n1)c1ccc(C(=O)N[C@@H](CCC(=O)O)C(=O)O)cc1 (stereo not given in full) [Pralatrexate],85 ± 4.1%
20,O=c1[nH]c(=O)n([C@H]2C[C@H](O)[C@@H](CO)O2)cc1F [Floxuridine],80 ± 3.9%

row,SMILES,cell viability
1,CS(=O)(=O)CCNCc1ccc(-c2ccc3ncnc(Nc4ccc(OCc5cccc(F)c5)c(Cl)c4)c3c2)o1,77.3 ± 25%
2,COC(=O)C1=C(C#N)NC(C)=C(C(=O)OC(C)C)C1c1cccc([N+](=O)[O-])c1 (stereo not given) [Nilvadipine],86 ± 4.2%
3,COc1cc2nccc(Oc3ccc(NC(=O)NC4CC4)c(Cl)c3)c2cc1C(N)=O [Lenvatinib (E7080)],75.4 ± 0.93%
4,"C/C=C1\NC(=O)[C@H]2CSSCC/C=C/[C@H](CC(=O)N[C@H](C(C)C)C(=O)N2)OC(=O)[C@H](C(C)C)NC1=O [Romidepsin (FK228, Depsipeptide)]",-1.35 ± 0.8%
5,Cc1nc(Nc2ncc(C(=O)Nc3c(C)cccc3Cl)s2)cc(N2CCN(CCO)CC2)n1 [Dasatinib],55.3 ± 5.5%
6,CN1CCN(c2ccc(C(=O)Nc3n[nH]c4ccc(Cc5cc(F)cc(F)c5)cc34)c(NC3CCOCC3)c2)CC1 [Entrectinib (RXDX-101)],14.7 ± 15%
7,N#CC[C@H](C1CCCC1)n1cc(-c2ncnc3[nH]ccc23)cn1,66.2 ± 4.7%
8,CCS(=O)(=O)N1CCN(c2ccc(Nc3ncc(C(N)=O)c(NC4CC4)n3)cc2)CC1,61.5 ± 1.8%
9,C[C@@]12C[C@@]3(O)O[C@@H](O1)[C@]1(COC(=O)c4ccccc4)[C@H]3C[C@@]12O[C@@H]1O[C@H](CO)[C@@H](O)[C@H](O)[C@H]1O [Paeoniflorin],83.6 ± 1.2%
10,O=C(Nc1nc2cccc(-c3ccc(CN4CCS(=O)(=O)CC4)cc3)n2n1)C1CC1 [Filgotinib (GLPG0634)],93.1 ± 4.5%
11,CCOc1cc(C(C)(C)C)ccc1C1=N[C@@](C)(c2ccc(Cl)cc2)[C@@](C)(c2ccc(Cl)cc2)N1C(=O)N1CCN(CCCS(C)(=O)=O)CC1,96 ± 5.5%
12,CNC(=O)c1cc(Oc2ccc(NC(=O)Nc3ccc(Cl)c(C(F)(F)F)c3)cc2)ccn1 [Sorafenib Tosylate],45.3 ± 1.9%
13,C#Cc1cccc(Nc2ncnc3cc(OCCOC)c(OCCOC)cc23)c1 [Erlotinib],81.7 ± 5.8%
14,O=c1c(-c2ccc(O)cc2)coc2cc(O)cc(O)c12 [Genistein],81.4 ± 10%
15,CC[C@]1(O)C[C@H]2CN(CCc3c([nH]c4ccccc34)[C@@](C(=O)OC)(c3cc4c(cc3OC)N(C=O)[C@H]3[C@@](O)(C(=O)OC)[C@H](OC(C)=O)[C@]5(CC)C=CCN6CC[C@]43[C@@H]65)C2)C1 [Vincristine],29.8 ± 4.2%
16,Nc1nc(F)nc2c1ncn2[C@@H]1O[C@H](CO)[C@@H](O)[C@@H]1O [Fludarabine],96.3 ± 7.3%
17,O=C(O)C1=CO[C@@H](O[C@@H]2O[C@H](CO)[C@@H](O)[C@H](O)[C@H]2O)[C@@H]2C(CO)=CC[C@H]12 [Geniposidic acid],85.8 ± 4.8%
18,CCCCNC(=O)NS(=O)(=O)c1ccc(C)cc1 [Tolbutamide],82.5 ± 3.6%
19,N#CC1(c2ccc(NC(=O)c3cccnc3NCc3ccncc3)cc2)CCCC1 [Apatinib],80.9 ± 2%
20,COc1cc2c(Oc3ccc(NC(=O)C4(C(=O)Nc5ccc(F)cc5)CC4)cc3F)ccnc2cc1OCCCN1CCOCC1,7.35 ± 2%
